CHO-K1 Ca PAM: nonselective calcium activators in parental CHO-K1 cells, primary screen, counter-screen for M1 PAM project, cell-based, Fluo-8 calcium fluorescence, full deck, 1536-well | ATP EC20; 0% at ATP EC20, 100% at ATP max | activation, % at 3 µM | 360,000 compounds, 0.02% hits;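 active means activation above the run cutoff, the mean activation of all test compounds plus 3 SD, cut at about 40% in these data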;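 further: peak over basal fluorescence ratio in a 140 s read after ATP addition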
CHO-K1 Ca antag: M1 antagonist counterscreen hit in parental CHO-K1 cells. ATP-induced calcium, Fluo-8 fluorescence. inhibition, % at 3 µM. 360,000 compounds, 0.6% hits;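 active means inhibition above a per-plate cutoff, the plate's mean sample inhibition plus 3 SD, cut at about 24% in these data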
CHRM1 antagonist: human M1 muscarinic receptor antagonists, primary screen, CHO-K1 cells, Fluo-8 calcium fluorescence, 1536-well; CHO-K1 hM1, ACh EC80 antagonist; AID 588852, 2011; inhibition, % at 3 µM; 360,000 compounds, 1.3% hits;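 active means percent inhibition above its own plate's cutoff, namely the mean of that plate's compound wells plus 3 SD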;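 further: peak over basal fluorescence ratio during 140 s after agonist addition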
Target sequence (P11229 whole entry, looked up): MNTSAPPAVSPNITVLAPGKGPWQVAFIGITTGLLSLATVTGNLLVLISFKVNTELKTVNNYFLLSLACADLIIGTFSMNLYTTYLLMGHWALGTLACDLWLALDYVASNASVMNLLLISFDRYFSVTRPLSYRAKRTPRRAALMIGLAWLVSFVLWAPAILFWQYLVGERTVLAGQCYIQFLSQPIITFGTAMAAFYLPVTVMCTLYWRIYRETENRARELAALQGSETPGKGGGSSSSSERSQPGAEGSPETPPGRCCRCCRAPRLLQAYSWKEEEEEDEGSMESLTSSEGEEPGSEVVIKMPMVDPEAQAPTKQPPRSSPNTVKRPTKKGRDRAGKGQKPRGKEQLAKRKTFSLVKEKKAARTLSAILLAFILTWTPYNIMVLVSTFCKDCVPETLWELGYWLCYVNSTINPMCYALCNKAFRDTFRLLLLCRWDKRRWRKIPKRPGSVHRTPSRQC
M1 ag parental: counter-screen for M1 agonists: effect in parental CHO-K1 cells; Fluo-8 calcium fluorescence; scaled to maximal ATP response, vehicle zero; activation, % at 3 µM; 360,000 compounds, 0.48% hits; in the data active means activation above about 15%;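 further: untransfected CHO-K1 host cells lacking M1 receptor as counterscreen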
M1 ag: human M1 muscarinic receptor agonists, primary screen, Fluo-8 calcium fluorescence, CHO-K1 cells, HTS | AID 588814, 2011 | activation, % at 3 µM | CHO-K1 hM1, agonist mode; 0% DMSO, 100% acetylcholine EC100 | 360,000 compounds, 0.33% hits;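 active means activation above the run's mean compound activation plus 3 SD, cut at about 16% in these data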;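 further: peak over basal fluorescence ratio within a 140 s kinetic read after compound addition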
M1 PAM: human M1 muscarinic receptor positive allosteric modulators, primary screen, CHO-K1 cells, Fluo-8 calcium fluorescence, 1536-well | activation, % at 3 µM | 360,000 compounds, 0.088% hits | AID 588819, 2011 | Muscarinic acetylcholine receptor M1 (Homo sapiens), P11229 | CHO-K1 hM1, ACh EC20; 0% = ACh EC20, 100% = maximal ACh; in the data active means activation above about 19%, passing the limit was not always enough
Numbers stand for hits; - = inactive; . = not tested or not shown. In the library only some 2.3% were active in any assay of this set; here they are far more common.

SMILES	CHO-K1 Ca PAM	CHO-K1 Ca antag	CHRM1 antagonist	M1 ag parental	M1 ag	M1 PAM
COc1cc(C(=O)NNC(=S)NC(=O)c2ccccc2C)cc(OC)c1OC	-	-	-	24	-	-
CCOC(=O)[C@]12CCC=C1N(Cc1ccco1)C(=O)[C@H](CC(=O)NCC1CCCCC1)C2	-	-	.	-	.	.
CSCCC(=O)N(C)CC1CCCN(CCc2cccc(C(F)(F)F)c2)C1 (stereo not drawn)	-	-	37	-	-	-
O=S(=O)(NC(CO)Cc1ccccc1)c1ccc(Br)cc1F (stereo not drawn)	-	-	-	-	-	-
O=C(O)C(Cc1cccs1)c1cccs1 (stereo not drawn)	-	-	-	-	-	-
O=c1c2ccccc2nnn1Cc1nnc(-c2ccccc2Br)o1	-	-	-	-	16	-
O=C(c1ccco1)N1CCN(CC2CC3C=CC2C3)CC1 (stereo not drawn)	-	-	29	-	-	-
CCCCNC(=O)N(O)C1N(/N=C/c2ccco2)C(=S)SC1(C)C (stereo not drawn)	-	-	-	-	-	-
CCCCN1C(=N)N([C@@H](CN2CCC[C@H]2CN2C(N)=NC[C@@H]2Cc2ccccc2)C(C)C)C[C@H]1Cc1ccccc1	-	-	59	-	-	-
Clc1ccc(C[n+]2cc(-c3ccccc3)n3c2CCCCC3)c(Cl)c1	-	-	-	-	-	-
CCOc1ccc(C(=O)NN2CCOCC2)cc1	-	-	-	-	-	-
CN(C)C(CNc1ncnc2sccc12)c1ccccc1 (stereo not drawn)	-	-	47	-	-	-
CC(C)c1ccc2oc(-c3cc(N)ccc3O)nc2c1	-	24	-	-	-	-
O=C1NC[C@H](CCCCN2C[C@H](Cc3ccccc3)N(CC3CCCCC3)C(=O)C2=O)N(CC2CCCCC2)C1=O	-	-	.	-	.	.
C[C@@]12C(=O)Nc3cc(F)c(F)cc3C(=O)N1[C@H]1c3ccccc3OC[C@@H]1[C@@H]2c1ccccc1	-	-	79	-	-	-
Cc1ccc(S(=O)(=O)NCCNC(=O)c2ccccc2)cc1	-	-	-	-	-	-
NCCCCCc1nnc(SCc2ccc(Cl)c(Cl)c2)o1	-	-	47.8	-	-	-
CCCCNC(=O)O[C@H]1C[C@@H]2CCN3C(=O)CCC[C@H]([C@H]1Cc1ccccc1)[C@H]23	-	-	-	-	-	-
Cc1ccc(S(=O)(=O)NC2=NCN(C3CCN(Cc4ccccc4)CC3)CN2)cc1	-	-	29	-	-	-
O=S(=O)(c1cc(F)ccc1F)N1CCN2CCCC2C1 (stereo not drawn)	-	-	-	-	-	-
COc1ccc(Cl)cc1C(=O)NNC(=S)NC(=O)c1ccc(F)c(F)c1	-	-	-	-	37	-
Cc1ccc(SC[C@H](c2ccccc2)N2CCN(C)CCC2=O)cc1	-	-	33	-	-	-
Cc1ccc(S(=O)(=O)N2CCC(c3nnc(SCCN4CCCC4)n3C)CC2)cc1	-	-	26	-	-	-
Nc1ccc(S(=O)(=O)N2CCc3ccccc32)cc1	-	-	-	-	-	-
CCNC(=O)C1(C)CCN(C(=O)c2ccc(C#N)cc2)C1 (stereo not drawn)	-	-	-	-	-	-
SMILES	CHO-K1 Ca PAM	CHO-K1 Ca antag	CHRM1 antagonist	M1 ag parental	M1 ag	M1 PAM
COC(=O)c1cccc(NC(=S)Nc2cc(Cl)ccc2OC)c1	-	-	-	-	-	-
CCN(CC)CCNC(=O)c1ccc(NC(=O)COc2ccc3c(c2)CCC3)cc1	-	-	44.6	-	-	-
COc1ccc(CCNC(=O)c2cc3c(=O)n4ccccc4nc3n(Cc3ccco3)c2=N)cc1OC	-	28.0	-	-	-	-
C/C=C/COC(=O)C1=C(C)NC(=O)NC1c1ccc2c(c1)OCO2 (stereo not drawn)	-	24.5	-	-	-	-
O=C1c2ccccc2C(c2nnnn2-c2ccc3c(c2)OCCO3)N1CCCn1ccnc1 (stereo not drawn)	-	-	.	-	.	.
CC(C)C(O)(C#CCN1CCCC1)c1ccccc1 (stereo not drawn)	-	-	92	-	-	-
CC(C)NC(=O)NC(=O)COC(=O)Cc1c(F)cccc1Cl	-	-	-	-	-	-
CN1CCN(NC(=O)c2cc(-c3cccc(Cl)c3)nc3ccccc23)CC1	-	-	-	-	-	-
COc1ccc(/C=C\C(=O)O[C@@H]2C(O)C(O[C@@H]3OC(C)[C@H](O[C@@H]4OCC(O[C@H]5O[C@H](CO)[C@@H](O)C(O)C5O)C(O)C4O)C(O)C3O)[C@H](OC(=O)[C@]34CCC(C)(C)C[C@@H]3C3=CCC5[C@@]6(C)CC(O)C(O[C@@H]7OC(CO)C(O)[C@H](O)[C@H]7O)[C@@](C)(C(=O)O)C6CC[C@@]5(C)[C@]3(CO)CC4)O[C@H]2C)cc1 (stereo partly drawn)	-	71	85	90	95	-
CC(CN1CCOCC1)OC(=O)C(C)(c1ccccc1)c1ccccc1 (stereo not drawn)	-	-	-	-	-	-
Cc1ccc(C(C)NC(=O)/C(C#N)=C\c2c(C)[nH]c3ccccc23)cc1 (stereo not drawn)	-	-	-	-	21	-
CSc1ccc(CN2CCC(C)(Oc3ccc(-n4ccnc4)cc3)C2)cc1 (stereo not drawn)	-	-	58	-	-	-
CCOc1ccc(NCc2cccn2-c2nnc(N3CCC(C(=O)NCCCN4CCCCC4)CC3)s2)cc1	-	-	63	-	-	-
CCOC(=O)C1=CCN(S(=O)(=O)c2ccc(C)cc2)C1c1cccc(Br)c1 (stereo not drawn)	-	29	-	-	-	-
CCN(CC)CCNC(=O)c1ccc(NC(C)=O)cc1	-	-	-	-	-	-
COc1ccc(NC(=S)NC(=O)Cc2ccccc2)c(OC)c1	-	-	-	-	-	-
CCN1C(=NCCN2CCOCC2)N[C@@H](c2ccccc2)C(C(=O)OC)=C1C	-	26	-	-	-	-
OCCC1CN(Cc2nc(-c3ccccc3)cs2)CCN1C1CCCC1 (stereo not drawn)	-	-	45	-	-	-
COc1ccc(S(=O)(=O)N(C)C)cc1NCC(=O)Nc1ccc(Br)c(C)c1	-	-	-	-	-	-
CC(=O)Nc1ccc(OCC(O)CN2CCN(c3ccc(F)cc3)CC2)cc1 (stereo not drawn)	-	-	-	-	-	-
O=C(O)c1cccc(NC(=S)N/N=C/c2ccccc2OCc2ccc(Br)cc2)c1	-	27.0	-	-	-	-
Cc1ccc(NC(=O)CN(C)C(=O)COC(=O)c2nc3nccc(C)n3n2)cc1	-	-	-	-	-	-
O=C(COc1ncnc2ccccc12)Nc1cc([N+](=O)[O-])ccc1F	-	-	-	16.5	-	-

Source: PubChem (The Scripps Research Institute Molecular Screening Center)
